# Unmarked numbers belong to inactive results. Results filed as inconclusive are left out. Active and inactive are the calls of the source. Unless noted, calls come from the whole dose curve; as a rule, active = well fitted curve in the direction sought with a large enough effect; inconclusive = small, poorly fitted or top-dose-only effect, or another doubt; inactive = no such curve, though single readings can be large; an effect the other way counts as inactive or inconclusive.
# What was measured:
# [1] = target: Lysosomal acid glucosylceramidase (Homo sapiens) (UniProt P04062); assay: Glucocerebrosidase-p2 (AID 348; in the data active = potency below about 10 µM; note: potency is the fitted concentration of half-maximal effect); settings: purified GBA, blue fluorogenic substrate, 40 min
# How it was run: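 Compounds titrated from 0.6 nM upwards against 0.2 nM enzyme in pH 5.9 citric acid/KH2PO4, taurocholate, tween-20; blue fluorogenic substrate 80 uM, 40 min room temperature, stopped and read Ex 365/Em 440 for AC50.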
# [2] = AP1 Signaling Pathway (AID 357; active = well fitted curve in either direction with a large enough effect, not every such curve was filed as active; note: % is set by controls: 0 for no effect and ±100 for the full control effect); settings: ME-180 AP-1-bla reporter, EGF-induced, beta-lactamase ratio, 5 h; at 7.69 µM (top of the series) unless noted
# How it was run: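 In this screen, ME-180 cells in Opti-MEM with 0.5% dialyzed FBS received EC50 EGF and compound titrations for 5 h. AP-1 reporter beta-lactamase was detected via CCF4 ratio, giving AC50 for positive and negative modulators.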
# [3] = target: Cytochrome P450 1A2 (Homo sapiens) (UniProt P05177); assay: p450-cyp1a2 (AID 410; calls by dose curve; note: potency is the fitted concentration of half-maximal effect); settings: recombinant CYP1A2, luciferin-ME demethylation, luminescence; series mostly up to 57 µM
# How it was run: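 Luminescent readout of luciferin formed from Luciferin-ME by human CYP1A2; data normalized against complete inhibition by 57 uM furafylline. Enzyme 20nM, substrate 100uM at Km, 100mM KPO4 buffer, 60 min reaction at room temperature.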
# [4] = NFAT Signaling Pathway (AID 444; active = well fitted curve in either direction with a large enough effect, not every such curve was filed as active;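 note: carbachol stimulus at about its EC50 of 1 µM final; % is set by controls: 0 for no effect and ±100 for the full control effect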); settings: Jurkat NFAT-bla M1, carbachol, beta-lactamase ratio, 5 h; at 7.69 µM (top of the series) unless noted
# How it was run: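 Jurkat cells carrying an NFAT-driven β-lactamase reporter and co-transfected muscarinic M1 receptor were treated with compound plus carbachol (1 uM final, an EC50 level) for 5 h at 37 °C. CCF4 loading followed for 1 h at RT; 460/530 nm ratio gave %activity.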
# [5] = Stat Signaling Pathway (AID 446; active = well fitted curve in either direction with a large enough effect, not every such curve was filed as active;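 note: ME-180 cervical cancer cells given 40 pM IL-6 alongside compound; SIE-controlled beta-lactamase reporter measured as 460/530 nm FRET emission ratio; % is set by controls: 0 for no effect and ±100 for the full control effect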); settings: ME-180 SIE beta-lactamase reporter, IL-6 stimulated, 5 h; at 7.69 µM (top of the series) unless noted
# How it was run: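 Screening format detects activators and inhibitors alike: ME-180 SIE-bla cells stimulated at 40 pM IL-6 for 5 hrs with compound, then dual-emission beta-lactamase read at 405 nm excitation.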
# [6] = target: Glucocorticoid receptor (Homo sapiens) (UniProt P04150); assay: GR-GFP Redistribution (AID 450;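 active = compounds whose dose series gives a full or clear partial fitted curve of increased nuclear translocation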; note: potency is the fitted concentration of half-maximal effect); settings: U2OS GR-GFP nuclear translocation, laser cytometry, 2 h
# [7] = target: Glucocorticoid receptor (Homo sapiens) (UniProt P04150); assay: GR-EFC Redistribution (AID 451; calls by dose curve; note: potency is the fitted concentration of half-maximal effect); settings: CHO-K1 GR-EFC translocation, beta-gal luminescence, 2 h
# How it was run: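 CHO-K1 cells stably expressing nuclear-localized β-gal enzyme acceptor and GR fused C-terminally to the enzyme donor fragment; ligand-driven nuclear translocation restores β-gal by complementation. Compounds titrated up to 46 uM final, 2 h at 37 °C; luminescence read.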
# [8] = target: Mitogen-activated protein kinase 10 (Mus musculus) (UniProt Q61831); assay: JNK3 AlphaScreen Assay (AID 530; active = well fitted curve in either direction with a large enough effect, not every such curve was filed as active;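 note: kinase came from lysate of stimulated human HepG2 cells; signal reports phosphorylation of biotinylated GST-cJun 1-79 at Ser73 with 10 µM ATP; % is set by controls: 0 for no effect and ±100 for the full control effect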); settings: JNK3 lysate, c-Jun phosphorylation; series mostly up to 57.1 µM
# How it was run: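 Inhibitors reduce antibody binding to phosphorylated biotin-cJun, lowering AlphaScreen luminescence. Lysates from HepG2 cells pre-activated by IL-1beta plus TNF-alpha supplied JNK3; compounds were titrated.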
# [9] = target: 3',5'-cyclic-AMP phosphodiesterase 4B (Homo sapiens) (UniProt Q07343); assay: qHTS Assay for Inhibitors of PDE-IV (AID 607; active = well fitted activation curve with a large enough effect in the main read-out, with a control signal flat, not every such curve was filed as active; note: % of control where 0% means no effect); settings: HEK293 ACTOne CNG channel cells, membrane potential fluorescence; series mostly up to 22.9 µM
# How it was run: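 The readout is membrane depolarisation from a cAMP-sensing CNG channel, detected with a potential dye at ex 535/em 590. Cells were HEK293-derived (endogenous PDE-IV) at 1000 cells/well, titrated up to 22.9 uM final.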
# [10] = target: Cytochrome P450 3A4 (Homo sapiens) (UniProt P08684); assay: qHTS Assay for Activators of Cytochrome P450 3A4 (AID 885); settings: recombinant CYP3A4, Luciferin-PPXE luminescence, 60 min; series mostly up to 57.1 µM; note: nearly all actives have a fitted effect of over 65% in size
# How it was run: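 Steps: enzyme/substrate mix dispensed; compound added, 10 min RT; NADPH regeneration solution added, 60 min RT; luciferin detection buffer stops reaction; 20 min later luminescence measured.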
# [11] = target: Cytochrome P450 2C19 (Homo sapiens) (UniProt P33261); assay: qHTS Assay for Inhibitors and Substrates of Cytochrome P450 2C19 (AID 899); settings: recombinant CYP2C19, luciferin-H EGE luminescence; series mostly up to 57.1 µM; note: potency is the fitted concentration of half-maximal effect; nearly all actives have a fitted effect of over 60% in size
# How it was run: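 Human CYP2C19 (5nM) with Luciferin-H EGE at 10uM (its KM) in 50mM KPO4 was preincubated with compound for 10 min at 37C. NADPH regeneration started a 60 min 37C reaction. Luciferin was read by luminescence, normalized to 57uM ketoconazole.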
# [12] = qHTS Assay for Identification of Small Molecule Agonists for Hypoxia Response Element Signaling Pathway (AID 914; active = well fitted activation curve with a large enough effect in the signal ratio, with a control signal flat, not every such curve was filed as active; the % refers to the signal ratio; note: % of control where 0% means no effect); settings: ME-180 (cervical carcinoma) HRE-bla reporter, beta-lactamase ratio, CoCl2, 17 h; activation: stronger effect = higher value
# How it was run: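 Positive modulation of EC50 CoCl2-induced hypoxia response element signaling is measured in ME-180 cells with a beta-lactamase reporter. Compounds are titrated, incubation runs 17 hours, and %Activity derives from the blue/green ratio.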
# [13] = target: Dual specificity protein kinase CLK4 (Homo sapiens) (UniProt Q9HAZ1); assay: qHTS Assay for Inhibitors of CDC-like Kinase 4 (ADP-FP Assay) (AID 1795); settings: Transcreener ADP fluorescence polarization; series mostly up to 50 µM;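 note: recombinant human CLK4 phosphorylating RS repeat peptide at 1 µM ATP; % is set by controls: 0 for no effect and ±100 for the full control effect; nearly all actives have a fitted effect of over 60% in size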
# How it was run: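 Recombinant Clk4 (6.25 nM) phosphorylated 100 uM RS repeat peptide with 1 uM ATP in 25 mM Tris pH 7.5, 10 mM MgCl2, 0.5 mM EGTA, 2.5 mM DTT, 0.01% Triton X-100 for 1 h. ADP was detected by Transcreener ADP2 competitive fluorescence polarization after 30 min at room temperature.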
# [14] = Primary qHTS for small molecule stabilizers of the endoplasmic reticulum resident proteome: Secreted ER Calcium Modulated Protein (SERCaMP) assay (AID 1508630); settings: SH-SY5Y GLuc-SERCaMP (Gaussia luciferase released on ER calcium loss) secretion, thapsigargin, luminescence; series mostly up to 38.4 µM; note: % is set by controls: 0 for no effect and ±100 for the full control effect
# How it was run: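 GLuc-SERCaMP-expressing SH-SY5Y cells, pretreated 16 h with compound, are challenged with thapsigargin to empty ER calcium stores; after 4 h, coelenterazine is added directly to the medium and luminescence is imaged.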
# [15] = target: Cytochrome P450 3A4 (Homo sapiens) (UniProt P08684); assay: qHTS Assay for Inhibitors and Substrates of Cytochrome P450 3A4 (AID 884); settings: recombinant CYP3A4, Luciferin-PPXE luminescence; series mostly up to 57.1 µM; note: potency is the fitted concentration of half-maximal effect; nearly all actives have a fitted effect of over 50% in size
# How it was run: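 20 nM human CYP3A4 with 25 uM Luciferin-PPXE (at KM) in 200 mM KPO4, preincubated 10 min with compound; NADPH regeneration started a 60 min RT reaction. Luciferin detected by luminescence, normalized to 57 uM ketoconazole as full inhibition.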
# [16] = target: Ubiquitin carboxyl-terminal hydrolase 1 (Homo sapiens) (UniProt O94782); assay: Inhibitors of USP1/UAF1: Pilot qHTS (AID 504865); settings: purified USP1/UAF1, Ub-rhodamine cleavage fluorescence; series mostly up to 54.9 µM;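 note: rhodamine fluorescence freed from ubiquitin-rhodamine substrate followed over time; top concentration of the series differs between compounds; % is set by controls: 0 for no effect and ±100 for the full control effect; nearly all actives have a fitted effect of over 35% in size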
# How it was run: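 USP1/UAF1 complex at 1 nM preincubated 15 min at room temperature with compound, then Ub-Rho substrate added at 150 nM final. Fluorescence (480/540 nm) read kinetically in 50 mM HEPES pH 7.8, 0.5 mM EDTA, 1 mM TCEP, 0.1 mg/ml BSA, 0.01% Tween-20.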
# Lysosomal acid glucosylceramidase (Homo sapiens), sequence (P04062 whole entry, looked up): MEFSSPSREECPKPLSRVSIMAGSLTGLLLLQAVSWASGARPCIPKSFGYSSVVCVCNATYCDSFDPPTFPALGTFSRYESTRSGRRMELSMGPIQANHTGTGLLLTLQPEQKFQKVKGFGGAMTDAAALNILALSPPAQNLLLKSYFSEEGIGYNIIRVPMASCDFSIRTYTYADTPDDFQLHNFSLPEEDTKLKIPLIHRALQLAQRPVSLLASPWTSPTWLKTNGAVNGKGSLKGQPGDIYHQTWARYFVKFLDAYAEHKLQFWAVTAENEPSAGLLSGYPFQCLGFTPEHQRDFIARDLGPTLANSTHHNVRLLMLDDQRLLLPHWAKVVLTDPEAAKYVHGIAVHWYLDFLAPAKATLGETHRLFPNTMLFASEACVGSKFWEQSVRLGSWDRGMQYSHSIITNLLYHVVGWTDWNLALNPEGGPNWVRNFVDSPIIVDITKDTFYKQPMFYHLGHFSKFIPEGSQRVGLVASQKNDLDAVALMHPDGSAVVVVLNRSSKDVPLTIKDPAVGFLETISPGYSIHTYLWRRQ
# Cytochrome P450 2C19 (Homo sapiens), sequence (P33261 whole entry, looked up): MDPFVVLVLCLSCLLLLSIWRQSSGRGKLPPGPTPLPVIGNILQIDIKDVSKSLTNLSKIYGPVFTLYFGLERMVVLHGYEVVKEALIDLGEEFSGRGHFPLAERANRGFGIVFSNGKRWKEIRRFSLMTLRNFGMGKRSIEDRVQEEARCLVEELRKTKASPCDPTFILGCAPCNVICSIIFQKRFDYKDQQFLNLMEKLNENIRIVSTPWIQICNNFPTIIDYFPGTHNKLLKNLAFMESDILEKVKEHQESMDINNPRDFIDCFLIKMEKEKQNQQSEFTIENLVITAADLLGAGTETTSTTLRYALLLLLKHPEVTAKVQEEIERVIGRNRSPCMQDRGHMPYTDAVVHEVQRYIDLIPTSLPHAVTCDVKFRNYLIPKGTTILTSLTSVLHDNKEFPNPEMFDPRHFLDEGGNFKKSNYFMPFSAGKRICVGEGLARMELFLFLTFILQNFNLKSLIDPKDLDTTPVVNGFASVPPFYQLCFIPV
# Cytochrome P450 3A4 (Homo sapiens), sequence (P08684 whole entry, looked up): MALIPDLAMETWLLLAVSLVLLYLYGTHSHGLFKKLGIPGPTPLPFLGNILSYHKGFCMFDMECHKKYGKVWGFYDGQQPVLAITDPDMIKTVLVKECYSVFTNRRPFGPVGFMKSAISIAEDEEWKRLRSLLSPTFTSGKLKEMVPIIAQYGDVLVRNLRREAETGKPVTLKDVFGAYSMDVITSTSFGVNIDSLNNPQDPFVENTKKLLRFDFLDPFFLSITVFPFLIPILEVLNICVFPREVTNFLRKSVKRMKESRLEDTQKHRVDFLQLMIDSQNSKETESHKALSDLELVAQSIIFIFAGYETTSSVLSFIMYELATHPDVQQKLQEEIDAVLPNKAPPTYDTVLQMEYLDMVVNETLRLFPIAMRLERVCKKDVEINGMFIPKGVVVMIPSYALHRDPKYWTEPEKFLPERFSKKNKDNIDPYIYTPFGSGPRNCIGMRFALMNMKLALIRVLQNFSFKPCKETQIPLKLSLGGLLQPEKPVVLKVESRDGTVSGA
# Dual specificity protein kinase CLK4 (Homo sapiens), sequence (Q9HAZ1 whole entry, looked up): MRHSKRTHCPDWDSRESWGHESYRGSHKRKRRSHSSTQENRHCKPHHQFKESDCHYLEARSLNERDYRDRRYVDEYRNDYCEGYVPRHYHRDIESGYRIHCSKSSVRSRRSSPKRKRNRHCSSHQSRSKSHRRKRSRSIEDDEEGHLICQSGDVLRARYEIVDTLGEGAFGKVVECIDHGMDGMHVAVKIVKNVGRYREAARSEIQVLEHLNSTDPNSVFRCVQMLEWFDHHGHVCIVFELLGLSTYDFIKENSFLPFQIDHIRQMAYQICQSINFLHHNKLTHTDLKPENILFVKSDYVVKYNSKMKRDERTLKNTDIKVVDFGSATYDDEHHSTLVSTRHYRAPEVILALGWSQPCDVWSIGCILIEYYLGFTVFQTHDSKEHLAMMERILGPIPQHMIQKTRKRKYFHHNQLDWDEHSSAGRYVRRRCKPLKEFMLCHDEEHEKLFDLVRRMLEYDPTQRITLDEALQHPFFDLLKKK
# Glucocorticoid receptor (Homo sapiens), sequence (P04150 whole entry, looked up, the tested form may be a part): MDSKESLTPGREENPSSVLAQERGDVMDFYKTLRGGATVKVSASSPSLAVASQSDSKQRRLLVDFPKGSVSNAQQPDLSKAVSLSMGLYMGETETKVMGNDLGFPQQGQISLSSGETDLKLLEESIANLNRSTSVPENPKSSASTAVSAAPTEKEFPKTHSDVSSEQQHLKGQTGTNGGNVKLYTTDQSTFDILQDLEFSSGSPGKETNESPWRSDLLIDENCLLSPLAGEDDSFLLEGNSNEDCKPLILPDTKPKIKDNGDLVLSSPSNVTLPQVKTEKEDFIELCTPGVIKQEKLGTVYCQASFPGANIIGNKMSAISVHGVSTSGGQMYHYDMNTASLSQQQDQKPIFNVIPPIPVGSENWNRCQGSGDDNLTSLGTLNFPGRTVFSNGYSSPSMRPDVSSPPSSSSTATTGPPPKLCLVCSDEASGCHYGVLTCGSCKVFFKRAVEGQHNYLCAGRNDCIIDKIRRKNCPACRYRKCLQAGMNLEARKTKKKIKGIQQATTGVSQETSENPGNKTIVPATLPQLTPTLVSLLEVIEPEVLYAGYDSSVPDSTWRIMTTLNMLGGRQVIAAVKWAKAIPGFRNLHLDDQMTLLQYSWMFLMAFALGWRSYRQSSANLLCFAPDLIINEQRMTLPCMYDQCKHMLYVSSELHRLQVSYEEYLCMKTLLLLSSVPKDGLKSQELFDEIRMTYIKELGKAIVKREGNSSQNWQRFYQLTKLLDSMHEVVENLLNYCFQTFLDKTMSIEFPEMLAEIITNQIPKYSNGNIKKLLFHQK
# 3',5'-cyclic-AMP phosphodiesterase 4B (Homo sapiens), sequence (Q07343 whole entry, looked up): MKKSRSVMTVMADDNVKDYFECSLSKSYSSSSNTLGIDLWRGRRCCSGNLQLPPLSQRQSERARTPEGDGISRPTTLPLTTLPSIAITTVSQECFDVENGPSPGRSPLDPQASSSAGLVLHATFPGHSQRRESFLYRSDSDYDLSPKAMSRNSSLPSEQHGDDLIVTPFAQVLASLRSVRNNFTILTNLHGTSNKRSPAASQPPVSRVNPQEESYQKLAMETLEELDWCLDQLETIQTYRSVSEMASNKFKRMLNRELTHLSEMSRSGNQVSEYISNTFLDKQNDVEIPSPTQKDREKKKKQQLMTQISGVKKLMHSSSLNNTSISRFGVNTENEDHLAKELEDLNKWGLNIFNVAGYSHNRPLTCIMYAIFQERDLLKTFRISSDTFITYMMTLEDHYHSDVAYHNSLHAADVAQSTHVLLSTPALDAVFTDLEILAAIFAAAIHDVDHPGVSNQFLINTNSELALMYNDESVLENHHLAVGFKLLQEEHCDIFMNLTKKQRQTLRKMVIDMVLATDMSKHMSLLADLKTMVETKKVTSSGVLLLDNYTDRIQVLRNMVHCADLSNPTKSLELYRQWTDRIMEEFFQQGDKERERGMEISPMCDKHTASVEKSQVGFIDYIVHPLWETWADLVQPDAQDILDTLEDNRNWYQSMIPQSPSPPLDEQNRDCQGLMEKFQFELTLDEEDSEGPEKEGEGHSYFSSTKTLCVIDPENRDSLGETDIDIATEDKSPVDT
# Cytochrome P450 1A2 (Homo sapiens), sequence (P05177 whole entry, looked up): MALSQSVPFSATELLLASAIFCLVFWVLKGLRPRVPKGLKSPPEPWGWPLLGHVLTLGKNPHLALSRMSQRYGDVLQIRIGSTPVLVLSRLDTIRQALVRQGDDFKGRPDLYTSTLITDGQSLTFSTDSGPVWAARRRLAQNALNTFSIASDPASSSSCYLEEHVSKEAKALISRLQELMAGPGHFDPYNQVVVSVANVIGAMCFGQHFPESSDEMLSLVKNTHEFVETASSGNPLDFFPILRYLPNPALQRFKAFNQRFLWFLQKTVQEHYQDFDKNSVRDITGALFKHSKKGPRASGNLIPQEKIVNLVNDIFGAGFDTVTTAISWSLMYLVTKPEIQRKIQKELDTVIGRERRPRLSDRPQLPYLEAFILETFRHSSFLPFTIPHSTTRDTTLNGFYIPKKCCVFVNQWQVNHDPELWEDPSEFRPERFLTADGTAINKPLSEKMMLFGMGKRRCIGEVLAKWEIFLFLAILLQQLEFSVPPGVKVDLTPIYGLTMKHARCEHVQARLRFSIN
# Ubiquitin carboxyl-terminal hydrolase 1 (Homo sapiens), sequence (O94782 whole entry, looked up): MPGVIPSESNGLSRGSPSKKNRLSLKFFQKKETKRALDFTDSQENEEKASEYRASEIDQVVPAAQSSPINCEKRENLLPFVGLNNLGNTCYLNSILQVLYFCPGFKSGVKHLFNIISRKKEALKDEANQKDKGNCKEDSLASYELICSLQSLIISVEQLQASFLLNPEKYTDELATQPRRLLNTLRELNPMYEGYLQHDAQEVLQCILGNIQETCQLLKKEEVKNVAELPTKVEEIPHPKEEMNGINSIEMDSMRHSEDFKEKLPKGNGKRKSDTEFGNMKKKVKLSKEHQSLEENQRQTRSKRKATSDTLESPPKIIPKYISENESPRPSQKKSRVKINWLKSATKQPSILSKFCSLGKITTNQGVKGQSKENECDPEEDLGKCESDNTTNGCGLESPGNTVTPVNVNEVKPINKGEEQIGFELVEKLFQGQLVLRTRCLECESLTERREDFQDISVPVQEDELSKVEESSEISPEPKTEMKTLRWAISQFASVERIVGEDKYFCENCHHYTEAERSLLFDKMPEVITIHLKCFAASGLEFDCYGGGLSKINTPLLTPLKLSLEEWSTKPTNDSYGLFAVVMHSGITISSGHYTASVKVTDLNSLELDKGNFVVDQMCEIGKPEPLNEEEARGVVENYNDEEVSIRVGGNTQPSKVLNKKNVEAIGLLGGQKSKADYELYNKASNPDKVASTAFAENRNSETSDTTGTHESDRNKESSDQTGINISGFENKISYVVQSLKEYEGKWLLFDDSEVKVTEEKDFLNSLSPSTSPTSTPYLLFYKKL
Structure (SMILES),Potency [1] [µM],"activity change, negative = inhibition [2] [%]",Potency [3],"activity change, negative = inhibition [4] [%]","activity, negative = inhibition [5] [%]",Potency [6] [µM],Potency [7] [µM],Potency [8],Potency [9],Potency [10],Potency [11],activation [12] [%],Potency [13],outcome [14],Potency [15],Potency [16]
Cc1noc(C)c1-c1nccc(Nc2ccc(F)cc2)n1,> 11.4,-22.4,0.398 µM (active),-10.5,1.44,> 46,> 46,inactive,inactive,inactive,3.98 µM (active),21.5,inactive,inactive,–,–
COc1ccc(CNc2ncncc2-c2cccc(NS(C)(=O)=O)c2)c(OC)c1,> 2.29,-14.5,15.8 µM (active),–,17.9,–,> 46,inactive,inactive,inactive,–,–,inactive,inactive,0.251 µM (active),inactive
CN(C)c1nc(-c2ccccc2C(F)(F)F)nc2ccccc12,> 11.4,–,0.251 µM (active),0.537,7.02,–,> 46,inactive,inactive,–,–,–,inactive,inactive,–,inactive
COc1cccc(-c2cncnc2NCc2cccnc2)c1,> 11.4,-6.26,0.794 µM (active),-6.72,3.03,> 46,> 46,inactive,inactive,inactive,0.316 µM (active),–,inactive,inactive,–,inactive
Cc1noc(C)c1-c1nc(N(C)C)c2ccccc2n1,> 11.4,–,0.0398 µM (active),3.94,4.14,> 46,> 46,inactive,inactive,inactive,–,–,inactive,inactive,–,inactive
COc1ccccc1-c1nccc(NCc2cccnc2)n1,> 11.4,5.53,0.2 µM (active),1.48,0.0574,> 46,> 46,–,inactive,inactive,3.98 µM (active),4.59,inactive,inactive,2.51 µM (active),inactive
COc1ccccc1-c1cncnc1NCc1ccccc1,> 11.4,4.35,12.6 µM (active),-17.9,-7.05,–,> 46,inactive,inactive,inactive,–,–,inactive,inactive,–,inactive

# — PubChem BioAssay (NCATS)
